Test results taken from the supplement of paper PMC6555819.

What follows are sequences tested on RARb homodimer (NR concentration 270 nM) (assay: PBM binding z-score (relative to random genomic background probes); higher = stronger binding; sequences stand for … in GC…GCGATTGACAGCGTAGAATGAAGG).
In short: (§1)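 Binding buffer was PBS pH 7.4 with 2% milk, 0.02% Triton X-100, 1 mM DTT, 0.2 mg/mL BSA and 0.4 mg/ml salmon testes DNA. In it, ligand-free nuclear receptor dimers were incubated 1 h on custom Agilent 4×180K protein-binding microarrays carrying double-stranded probes. Antibodies against each partner (one per run) detected binding, and z-scores were calculated against random background probes after regression normalization of scanned fluorescence.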

Sequence	PBM binding z-score
CGAACAAGGTCAAAGGACAGTGAAAGGCGACGTA	3.95
ATATGTAGGTTAAGGTCATTCAGAAAGTAGGGAA	4.18
CTATGTAGGTTAAGGGGGTCACTCAGTTTGAAAG	3.95
CAAGCTAGGTCAAGAGGTCAAAGTCCGCTTCCCG	5.7
CGAACTAGGTCAAAGGACAGTAAAAGGCGACGTA	2.85
TCGAGTAGGTTCCGGGGGCATTCAGGGATGAAGA	1.25
TGAATGAGGTTTAAGATCAGGGAACGTGGCGTCG	-0.403
TCGAGTAGGTTACGGGGGCATTCAAGGATGAAGA	2.13
CGAACTGGGTCAAAGGACAGTGAAAGGCGACGTA	2.58
TCGAGTTGGTTACGGGGGCATTCAGGGATGAAGA	1.6
CGAACTAGGTCACAGGACAGTGAAAGGCGACGTA	3.12
CCGAGTGGGTTACGAGGGGGCATTCAGTGCGAAT	1.94
CAAACTAGGTCACCGGAAAGTCAAAGTCCGCATG	3.86
CTGAGTAGGTTACGAGGGGGCATTCAGTGCGAAT	2.18
CATACCGGGTCAGCTAGGCCAGAGTAGGGACGGC	2.34
AGATGTAGGTTAGGGTCATTCAGAAAGTAGGGAA	3.52
TCGAGTAGGTTACGGGTGCATTCAGGGATGAAGA	0.631

These sequences were tested on RARg:RXRa (NR concentration 270 nM, RXRa partner concentration 90 nM) in the same assay as above.
In short: as §1

Sequence	PBM binding z-score
TGGAGTAGGTTACGGGGGCATTCAGGGATGAAGA	3.75
CGTCCAAGGTCAGAGAGGTCAGTGTATGCCGAGT	6.1
CCTACTGGGCCACGAAAGGTGATTGATTCAGTGA	0.589
ATATGTAGGTTAGGGTCATTAAGAAAGTAGGGAA	3.59
ATATGTAGGTAAGGGTCATTCAGAAAGTAGGGAA	4.21
ATATGTAGGTTAGGGTAATTCAGAAAGTAGGGAA	1.05
AGTCCAAGTTCACTAGGTAACGTAAGATTCAGCT	2.53
TCTCGGAGGACACGAAAAGTCAGAGCTCGACATC	0.704
ATATGTAGGTTAGGGTTATTCAGAAAGTAGGGAA	1.45
CGAACTAGGTCACCAAGACAGTGAAGAGGTTGGA	4.04
CTATGTAAGTTAAGGGGGTCATTCAGTTTGAAAG	4.43
CAAACTAGGTCAAGGGGTCAAAGTCCGCTTCCCG	8
CGCACTAGGTCACCAGGACAGTGAAGAGGTTGGA	4.53
CGACCTAGGTCACCAGGACAGTGAAGAGGTTGGA	5.3
CAAACTAGGTCACGAAAGGTCAACGTCGAATGAC	8.06
TATACAGGATCAAAGGCCAGAGTACGAATGTCGA	0.959
ATATGTAGGTTCCATCCGGGTCATTCAGGCTATG	1.65
CGAACTAGGTCACTAGGACAGTGAAGAGGTTGGA	3.58
CAAACTAGGTCACCGGGAGGTCAAAGTCCGCATG	8.67
GCTGCTAGGTCAGGTTGGTCAACTAACGGGTACG	2.92
CCGAGTAGGTTACGACGGGGCATTCAGTGCGAAT	0.882
CCGAGTAGGTTACGAGGGGGCATTCGGTGCGAAT	3.04
CGAACAAGGTCAAAGGACAGTGAAAGGCGACGTA	5.92
ATATGTAGGTTAAGGTCATTCAGAAAGTAGGGAA	4.81
CTATGTAGGTTAAGGGGGTCACTCAGTTTGAAAG	5.13
CAAGCTAGGTCAAGAGGTCAAAGTCCGCTTCCCG	8.34
CGAACTAGGTCAAAGGACAGTAAAAGGCGACGTA	4.05
TCGAGTAGGTTCCGGGGGCATTCAGGGATGAAGA	1.57
TGAATGAGGTTTAAGATCAGGGAACGTGGCGTCG	0.0866
TCGAGTAGGTTACGGGGGCATTCAAGGATGAAGA	3.22
